The campaign covered roughly 5,500 compounds. About 2,000 (36%) were called active. Another 18% or so got no clear call; they are omitted. This is one part of the list. Values without a mark were called inactive. Cut-off read from the data, not from the text of the source: active = normalized growth mostly below about 0.91 (no sharp cut-off); inconclusive = no clear call, values can overlap the other calls; inactive = mostly above about 0.92.
Test: chemical genetic growth profiling, strain panel (AID 1159580);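 note: tested at 20 µM; growth read once vehicle control cultures reached saturation at 30 °C; 1 = growth at the plate median or of vehicle wells; lower values mean less growth of the strain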
Details: growth OD

Compound `COC(=O)C(C)c1ccc(C(=O)c2cccs2)cc1` (configuration not stated) has a normalized growth (S. cerevisiae deletion strains, locus YJR075W, strain HOC1, hits give low values) of 1.07, a normalized growth (S. cerevisiae deletion strains, locus YKL009W, strain mrt4, hits give low values) of 0.905 and a normalized growth (S. cerevisiae deletion strains, locus YKL068W, hits give low values) of 0.967. The normalized growth (S. cerevisiae deletion strains, locus YKL085W, strain MDH1 (second series), hits give low values) was 0.941, the normalized growth (S. cerevisiae deletion strains, locus YKL085W, strain MDH1, hits give low values) was 0.941 and the normalized growth (S. cerevisiae deletion strains, locus YKL160W, strain elf1, hits give low values) was 1. The normalized growth (S. cerevisiae deletion strains, locus YKL190W, strain CNB1, hits give low values) was 0.997, the normalized growth (S. cerevisiae deletion strains, locus YKR001C, strain vps1, hits give low values) was 0.936 and the normalized growth (S. cerevisiae deletion strains, locus YKR026C, strain gcn3, hits give low values) was 1. The normalized growth (S. cerevisiae deletion strains, locus YKR091W, strain srl3, hits give low values) was 1.01, the normalized growth (S. cerevisiae deletion strains, locus YLL001W, strain dnm1, hits give low values) was 1.01 and the normalized growth (S. cerevisiae deletion strains, locus YLL026W, hits give low values) was 1.01. It also gave a normalized growth (S. cerevisiae deletion strains, locus YLL041C, strain sdh2, hits give low values) of 1.01, a normalized growth (S. cerevisiae deletion strains, locus YLR027C, strain aat2, hits give low values) of 1.01 and a normalized growth (S. cerevisiae deletion strains, locus YLR039C, strain RIC1, hits give low values) of 0.862. It also gave a normalized growth (S. cerevisiae deletion strains, locus YLR058C, strain SHM2, hits give low values) of 0.989, a normalized growth (S. cerevisiae deletion strains, locus YLR102C, strain apc9, hits give low values) of 0.966 and a normalized growth (S. cerevisiae deletion strains, locus YLR113W, strain HOG1, hits give low values) of 0.943. It also gave a normalized growth (S. cerevisiae deletion strains, locus YLR221C, strain rsa3, hits give low values) of 0.978, a normalized growth (S. cerevisiae deletion strains, locus YLR258W, strain gsy2, hits give low values) of 1.02 and a normalized growth (S. cerevisiae deletion strains, locus YLR262C, strain YPT6 (second series), hits give low values) of 0.998. It also gave a normalized growth (S. cerevisiae deletion strains, locus YLR262C, strain YPT6, hits give low values) of 0.842, a normalized growth (S. cerevisiae deletion strains, locus YLR268W, strain sec22, hits give low values) of 0.956 and a normalized growth (S. cerevisiae deletion strains, locus YLR320W, strain mms22, hits give low values) of 1.01. For the same compound, the normalized growth (S. cerevisiae deletion strains, locus YLR330W, strain CHS5, hits give low values) was 0.979, the normalized growth (S. cerevisiae deletion strains, locus YLR342W, strain FKS1 (second series), hits give low values) was 0.881 and the normalized growth (S. cerevisiae deletion strains, locus YLR342W, strain FKS1, hits give low values) was 1.02. It also gave a normalized growth (S. cerevisiae deletion strains, locus YLR357W, strain rsc2, hits give low values) of 1.02, a normalized growth (S. cerevisiae deletion strains, locus YLR370C, strain arc18, hits give low values) of 1.01 and a normalized growth (S. cerevisiae deletion strains, locus YLR371W, strain rom2, hits give low values) of 0.958. For the same compound, the normalized growth (S. cerevisiae deletion strains, locus YLR384C, strain iki3, hits give low values) was 1.01, the normalized growth (S. cerevisiae deletion strains, locus YLR418C, strain cdc73, hits give low values) was 1.06 and the normalized growth (S. cerevisiae deletion strains, locus YML016C, strain PPZ1, hits give low values) was 0.993. For the same compound, the normalized growth (S. cerevisiae deletion strains, locus YML032C, strain rad52, hits give low values) was 0.934, the normalized growth (S. cerevisiae deletion strains, locus YML120C, strain ndi1, hits give low values) was 1.01 and the normalized growth (S. cerevisiae deletion strains, locus YML124C, strain tub3, hits give low values) was 0.958. The normalized growth (S. cerevisiae deletion strains, locus YMR058W, strain fet3, hits give low values) was 1.01, the normalized growth (S. cerevisiae deletion strains, locus YMR078C, strain ctf18, hits give low values) was 0.934 and the normalized growth (S. cerevisiae deletion strains, locus YMR125W, strain sto1, hits give low values) was 1.02. The normalized growth (S. cerevisiae deletion strains, locus YMR129W, hits give low values) was 1.01, the normalized growth (S. cerevisiae deletion strains, locus YMR205C, strain PFK2, hits give low values) was 1.01 and the normalized growth (S. cerevisiae deletion strains, locus YMR223W, strain ubp8, hits give low values) was 0.913. For the same compound, the normalized growth (S. cerevisiae deletion strains, locus YMR231W, strain pep5, hits give low values) was 0.996, the normalized growth (S. cerevisiae deletion strains, locus YMR263W, strain SAP30, hits give low values) was 1.01 and the normalized growth (S. cerevisiae deletion strains, locus YMR307W, strain GAS1, hits give low values) was 0.973. For the same compound, the normalized growth (S. cerevisiae deletion strains, locus YNL067W, strain RPL9B, hits give low values) was 0.988, the normalized growth (S. cerevisiae deletion strains, locus YNL071W, strain lat1, hits give low values) was 1.01 and the normalized growth (S. cerevisiae deletion strains, locus YNL128W, strain TEP1, hits give low values) was 1.03. It also gave a normalized growth (S. cerevisiae deletion strains, locus YNL153C, strain GIM3, hits give low values) of 1.02, a normalized growth (S. cerevisiae deletion strains, locus YNL183C, strain NPR1, hits give low values) of 0.912 and a normalized growth (S. cerevisiae deletion strains, locus YNL209W, strain ssb2, hits give low values) of 1.01. For the same compound, the normalized growth (S. cerevisiae deletion strains, locus YNL233W, strain BNI4, hits give low values) was 1.01, the normalized growth (S. cerevisiae deletion strains, locus YNL248C, strain rpa49, hits give low values) was 1 and the normalized growth (S. cerevisiae deletion strains, locus YNL250W, strain rad50, hits give low values) was 0.976. For the same compound, the normalized growth (S. cerevisiae deletion strains, locus YNL271C, strain bni1, hits give low values) was 0.939, the normalized growth (S. cerevisiae deletion strains, locus YNL298W, strain CLA4, hits give low values) was 0.932 and the normalized growth (S. cerevisiae deletion strains, locus YNL307C, strain MCK1, hits give low values) was 0.819 (active). It also gave a normalized growth (S. cerevisiae deletion strains, locus YNL322C, strain KRE1 (second series), hits give low values) of 1.01, a normalized growth (S. cerevisiae deletion strains, locus YNL322C, strain KRE1, hits give low values) of 0.991 and a normalized growth (S. cerevisiae deletion strains, locus YNR049C, strain mso1, hits give low values) of 1.02. The normalized growth (S. cerevisiae deletion strains, locus YNR052C, strain pop2, hits give low values) was 0.945, the normalized growth (S. cerevisiae deletion strains, locus YOL006C, strain TOP1, hits give low values) was 0.921 and the normalized growth (S. cerevisiae deletion strains, locus YOL012C, strain htz1) was 2.2. The normalized growth (S. cerevisiae deletion strains, locus YOL147C, strain pex11, hits give low values) was 0.97, the normalized growth (S. cerevisiae deletion strains, locus YOR001W, strain rrp6, hits give low values) was 0.983 and the normalized growth (S. cerevisiae deletion strains, locus YOR061W, strain CKA2, hits give low values) was 0.985. It also gave a normalized growth (S. cerevisiae deletion strains, locus YOR069W, strain VPS5, hits give low values) of 0.986, a normalized growth (S. cerevisiae deletion strains, locus YOR070C, strain gyp1, hits give low values) of 1.01 and a normalized growth (S. cerevisiae deletion strains, locus YOR080W, strain dia2, hits give low values) of 1.02. It also gave a normalized growth (S. cerevisiae deletion strains, locus YOR083W, strain WHI5, hits give low values) of 1, a normalized growth (S. cerevisiae deletion strains, locus YOR106W, strain vam3, hits give low values) of 0.995 and a normalized growth (S. cerevisiae deletion strains, locus YOR136W, strain idh2, hits give low values) of 0.959. The normalized growth (S. cerevisiae deletion strains, locus YOR144C, strain elg1, hits give low values) was 0.96, the normalized growth (S. cerevisiae deletion strains, locus YOR184W, strain ser1, hits give low values) was 0.747 (active) and the normalized growth (S. cerevisiae deletion strains, locus YOR231W, strain MKK1, hits give low values) was 0.954. For the same compound, the normalized growth (S. cerevisiae deletion strains, locus YOR265W, strain rbl2, hits give low values) was 1, the normalized growth (S. cerevisiae deletion strains, locus YOR270C, strain vph1, hits give low values) was 0.969 and the normalized growth (S. cerevisiae deletion strains, locus YOR290C, strain snf2, hits give low values) was 1. It also gave a normalized growth (S. cerevisiae deletion strains, locus YOR316C, strain cot1, hits give low values) of 0.97, a normalized growth (S. cerevisiae deletion strains, locus YPL051W, strain arl3, hits give low values) of 1 and a normalized growth (S. cerevisiae deletion strains, locus YPL055C, strain LGE1, hits give low values) of 1.04. The normalized growth (S. cerevisiae deletion strains, locus YPL078C, strain atp4, hits give low values) was 1.01, the normalized growth (S. cerevisiae deletion strains, locus YPL106C, strain sse1, hits give low values) was 1.01 and the normalized growth (S. cerevisiae deletion strains, locus YPL240C, strain hsp82, hits give low values) was 1.02. It also gave a normalized growth (S. cerevisiae deletion strains, locus YPL241C, strain CIN2, hits give low values) of 0.995, a normalized growth (S. cerevisiae deletion strains, locus YPL256C, strain CLN2, hits give low values) of 0.962 and a normalized growth (S. cerevisiae deletion strains, locus YPR119W, strain clb2, hits give low values) of 0.971. The normalized growth (S. cerevisiae deletion strains, locus YPR141C, strain kar3, hits give low values) was 0.968, the normalized growth (S. cerevisiae deletion strains, locus YPR163C, strain tif3, hits give low values) was 0.95 and the normalized growth (S. cerevisiae deletion strains, locus YPR167C, strain met16, hits give low values) was 0.967. For the same compound, the normalized growth (S. cerevisiae deletion strains, strain wtn01, hits give low values) was 0.982 and the normalized growth (S. cerevisiae strains, strain wild type, hits give low values) was 0.983.
